Our source for the inhibition values is PubChem BioAssay AID602399 (Sanford-Burnham Center for Chemical Genomics, 2012).

Molecules are shown by their SMILES. Screen size: about 360,000 compounds; about 2,800 (0.78%) were called active. The entries come from a sample that favours actives as a whole. A number with no mark means an inactive call. Cut-off read from the data, not from the text of the source: active = inhibition above about 26%; inactive = the rest.

The test system of this assay is Nicotinate-nucleotide adenylyltransferase NadD (Staphylococcus aureus N315). The experiment in a line: inhibitors of S. aureus NadD, primary screen, biochemical, colorimetric, uHTS (AID 602399). Particulars: purified NadD enzyme, colorimetric absorbance read-out; at 20 µM; stronger effect = higher value.
A word on the inhibition: it is the drop in the measured response relative to a control, in per cent. In the case of `O=C1NC(=O)N(Cc2ccco2)C(=O)/C1=C\c1ccc(-c2ccc(F)cc2)o1`, the inhibition was 38.2% (active). With `COC(=O)CN1C(=O)C2(C(C(=O)OC)=C(N)Oc3ccccc32)C2=C1CC(C)(C)CC2=O` (stereo not given), the inhibition was -11.2%. In the case of `COCc1cc(OC(=O)N(C)C)nc(-c2ccc(C)c(Cl)c2)n1`, the inhibition was -4.84%.

As for `O=C(Cn1c(=O)n(CC2CS2)c2ccccc21)N1CCCCC1` (stereo not given), the inhibition is -1.82%. `O=c1[nH]c(CN2CC=C(c3ccccc3)CC2)nc2scc(-c3cccs3)c12`: the inhibition was 29.6% (active). In the case of `CC1(C)C(c2ccccc2)=NC(c2cccnc2)=[N+]1[O-]` it was -1.36%; in that of `Clc1ccc2nc3c(c(-c4ccccc4)c2c1)CNCC3`, -4.51%; in that of `COC(=O)C1=C(c2cc3ccccc3o2)C[C@@H]2CC[C@H]1N2C(=O)NC1CCCCC1`, 0.201%. On to `CCN1C(=O)NC(=O)C2(CCCC2)C1=O`, for which the inhibition was 1.24%.

On to `CC1=CC(=Cc2sc3ccccc3[n+]2C)C=C(C)O1`, for which the inhibition is 1.49%. `CCOC(=O)c1c(C)c(C(=O)N2CCC3(CC2)OCCO3)c(C)n1CC`: the inhibition is -2.05%.

`COC1=C[C@@H]2[C@@H]3Cc4ccc(OC)c(O)c4[C@]2(CCN3C)CC1=O`: the inhibition was 3.24%. On to `CCCCCn1c(=O)c(C(=O)NCc2ccccc2)c(O)c2ccccc21`, for which the inhibition is 1.88%. On to `c1cc2c(cc1C1OCC3C(c4ccc5c(c4)OCO5)OCC13)OCO2` (stereo not given), for which the inhibition is 1.25%. `COc1cccc(-c2nc3ccc(N4CCN(C)CC4)cc3[nH]2)c1`: the inhibition is -5.51%. `COC1C(O)C(C)OC(OC2CCC3(C=O)C(CCC4C3CCC3(C)C(C5=CC(=O)OC5)CCC43O)C2)C1O` (stereo not given): the inhibition is -4.34%. On to `CCCCCn1c(=O)c(C(=O)Nc2c(C)n(C)n(-c3ccccc3)c2=O)c(O)c2ccccc21`, for which the inhibition is 29.9% (active). As for `Cc1cccc(NC(=O)N2CC3CC(C2)c2cccc(=O)n2C3)c1` (stereo not given), the figure is -1.21%. For `Cc1cccc(N2C(=O)NC(=O)/C(=C\c3cnn(-c4ccccc4)c3)C2=O)c1`, the inhibition was 31.6% (active).

As for `CCCCn1c(=O)c(C(=O)Nc2ccccc2Cl)c(O)c2ccccc21`, the inhibition is -7.15%.
